Only a selection was taken, and hits are over-represented in it overall.
DT40 TDP1 no CPT: qHTS for Inhibitors of human tyrosyl-DNA phosphodiesterase 1 (TDP1): qHTS in cells in absence of CPT; Potency, µM (highest dose often 46.2 µM), most hits filed as inhibitors; 15% of 420,000 active; DT40 Tdp1-/- hTDP1 cells, no CPT, ATP luminescence, 48 h; further: nearly all actives have a fitted effect of over 55% in size
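A cellular qHTS used chicken DT40 cells lacking endogenous Tdp1 but carrying stably transfected human TDP1. Compounds were applied without camptothecin, and cell growth kinetics were judged by ATP-dependent luminescence after ≥48 hr.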
IL1B secr inh: blocks inflammasome-driven IL-1 beta release | THP-1 LPS/ATP IL-1B secretion, AlphaLISA, 16 h; active compounds read low | activity change, % at 57.5 µM | 4.7% of 360,000 active | AID 743279; in the data active means activity change below about -50%; inconclusive means mostly about -30% to -49%
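Secreted IL-1B measured by AlphaLISA bead assay after 16 h compound exposure of THP-1 cells; compounds (final up to 57.5 uM) added 1 h before LPS (250 ng/mL) and ATP (1.25 mM) stimulation; lower signal means less secretion.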
12-LOX inh: ALOX12 (human) lipoxygenase inhibition | 1.1% of 580,000 active | AID 1671190 | Potency, µM (highest dose often 108 µM), most hits filed as inhibitors | P18054 | purified 12hLO, xylenol orange hydroperoxide absorbance
Target sequence (P18054 whole entry, looked up): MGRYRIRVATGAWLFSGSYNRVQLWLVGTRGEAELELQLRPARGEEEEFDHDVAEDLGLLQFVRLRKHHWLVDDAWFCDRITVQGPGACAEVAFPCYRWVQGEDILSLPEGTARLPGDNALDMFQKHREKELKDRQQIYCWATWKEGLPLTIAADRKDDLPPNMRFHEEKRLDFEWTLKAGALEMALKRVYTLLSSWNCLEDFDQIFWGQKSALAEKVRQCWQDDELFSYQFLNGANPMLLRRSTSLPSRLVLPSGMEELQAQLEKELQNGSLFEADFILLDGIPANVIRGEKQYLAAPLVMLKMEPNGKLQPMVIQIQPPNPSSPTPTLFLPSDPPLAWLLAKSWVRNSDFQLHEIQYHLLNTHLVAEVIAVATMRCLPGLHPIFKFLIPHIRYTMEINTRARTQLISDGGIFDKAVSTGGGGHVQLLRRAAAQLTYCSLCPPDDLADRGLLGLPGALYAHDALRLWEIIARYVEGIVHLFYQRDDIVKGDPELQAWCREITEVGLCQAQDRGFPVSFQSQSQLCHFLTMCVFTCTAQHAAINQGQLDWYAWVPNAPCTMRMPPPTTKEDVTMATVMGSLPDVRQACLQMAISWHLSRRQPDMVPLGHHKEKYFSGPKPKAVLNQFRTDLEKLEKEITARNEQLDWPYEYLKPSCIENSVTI
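Purified human 12hLO at 150 nM in 25 mM Hepes, 0.01% Triton X-100, pH 7.0, preincubated 15 min at room temperature with compound. Reaction started with 40 uM arachidonic acid, 30 min at room temperature. Hydroperoxide measured by Fe-xylenol orange, 573/405 nm absorbance ratio.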
DT40 TDP1 CPT: DT40-hTDP1 cell growth loss with CPT. 12% of 420,000 active. chicken DT40 Tdp1-/-;hTDP1 cells + 20 nM CPT, ATP luminescence, 48 h. AID 686979. Potency, µM (top dose mostly 46.2 µM), most hits filed as inhibitors; further: nearly all actives have a fitted effect of over 55% in size
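Cell growth measured by CellTiter-Glo luminescence after a minimum 48 h, 37 C compound exposure with 20 nM CPT in Tdp1-knockout DT40 cells stably expressing hTDP1, seeded 400/well; qHTS titration format.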
HT1080 IDH1KD tx: HT-1080 IDH1 knockdown cell toxicity (counter line); HT-1080 IDH1 knockdown viability, ATP luminescence, 48 h; Potency, µM (doses to about 46.1 µM), actives largely listed as cytotoxic; 2% of 360,000 active
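CellTiter-Glo luminescence after 48 h compound exposure at 37 degrees C of IDH1-knockdown HT-1080 cells in 5% FBS RPMI. %Activity scaled between DMSO wells and cell-free media wells, with curves fitted and assigned curve classes.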
HT1080-NT tox: kills 2HG-producing HT-1080-NT fibrosarcoma cells; Potency, µM (highest dose often 46.1 µM), hits mostly cytotoxic; HT-1080-NT fibrosarcoma viability, CellTiter-Glo ATP luminescence, 48 h; 1.6% of 360,000 active;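 further: NT is the 2HG producing partner of a matched IDH1 knockdown line; nearly all actives have a fitted effect of over 55% in size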
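Luminescent CellTiter-Glo readout after 48 hours of compound exposure at 37 degrees C defined viability of HT-1080-NT cells. Activity was normalized to DMSO wells and cell-free media wells; concentration-response curves were fitted and assigned curve classes.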
Hits are given with their value; n = inactive; u = inconclusive; x = not tested or not shown; [ ] = dose if it differs, or a comment. Unless noted, the call rests on the fitted dose curve; in most records, active means well fitted curve in the direction sought with a large enough effect; inconclusive means small, poorly fitted or top-dose-only effect, or another doubt; inactive means no such curve, though single readings can be large; an effect the other way counts as inactive or inconclusive.

SMILES | DT40 TDP1 no CPT | IL1B secr inh | 12-LOX inh | DT40 TDP1 CPT | HT1080 IDH1KD tx | HT1080-NT tox
CCOC(=O)c1ccc(Nc2c(-c3ccc(OC)cc3)nc3nc[nH]n23)cc1 | 23µM | x | n | 21µM | x | x
Cc1c(Cl)cccc1NC(=O)Cn1c(=O)cc(C)c2c(C)nn(-c3cccc(F)c3)c21 | n | x | n | n | x | x
Cc1ccc(C(=O)N2CCN(CCNC(=O)C(=O)NCc3ccc(Cl)cc3)CC2)cc1 | u | n | n | 16µM | n | n
COc1cccc2c1OCCCN(C(=O)C1COc3ccccc3C1)C2 (stereo unspecified) | x | x | n | x | x | x
COc1cccc(NC(=O)C2(C)CCN2CCc2ccccc2)c1 (stereo unspecified) | u | n | n | 23.1µM | n | n
Cc1nc2ccccc2nc1SCC(=O)N1CCOC(C)C1 (stereo unspecified) | x | x | n | x | x | x
CCSc1nnc(-c2ccc(Cl)cc2)c2ccccc12 | u | n | u | u | n | n
N#CC(=C1C=C(Br)C(=NO)C=C1Cl)c1ccc(Cl)cc1 | 2.59µM | u | u | 4.61µM | n | n
CC1=C(C(=O)N2CCCCCC2)CC(CC(=O)NC(c2ccccc2)c2ccccc2)C(=O)N1CCC1=CCCCC1 (stereo unspecified) | 16.4µM | u | n | 20.6µM | u | u
Cn1ncc2c(N3CCC(Cc4ccccc4)CC3)ncnc21 | 16µM | n | n | u | u | n
CC(=O)Nc1ccc(NC(=O)c2nc(S(=O)(=O)Cc3ccccc3)ncc2Cl)cc1 | 0.461µM | x | n | 0.259µM | n | n
O=C(c1ccc(Br)cc1)c1coc2ccc(O)cc12 | u | x | 22.4µM | u | n | n
Cn1c(=N)n(CC(=O)c2ccc(Br)s2)c2ccccc21 | 18µM | -95 | n | 26µM | u | 26µM
O=C(CCc1ccccc1)N1CCC2(CC1)NC(=O)N(c1ccccc1)N2 | x | x | 2.2µM | x | x | x
COc1cccc(-c2ocnc2C(=O)Nc2cc(Cl)ccc2OC)c1 | x | x | n | x | x | x
CCc1cc(N2CCN(C)C(C(=O)O)C2)nc(N2CCOCC2)n1 (stereo unspecified) | x | x | n | x | x | x
O=C1/C(=C/c2ccc([N+](=O)[O-])cc2)Oc2cc(O)ccc21 | 7.31µM | n | n | u | n | n
CCCc1cc(=O)n2nc(N3CCC(C(=O)Nc4c(F)c(F)c(F)c(F)c4F)CC3)sc2n1 | n | n | n | n | n | n
COc1ccc(CNS(=O)(=O)NCc2ccc(C)cc2)cc1OC | 16µM | n | n | u | n | n
CCN(CC)S(=O)(=O)c1cccc(C(=O)NC(c2ccc3c(c2)OCCO3)C(C)C)c1 (stereo unspecified) | x | x | n | x | x | x
CCOc1cccc(/C=N/NC(=O)c2cccnc2)c1O | u | n | n | u | 5.2µM | u
Fc1ccc(Nc2c3c(nc4nncn24)CCC3)cc1 | n | x | n | n | x | x
CCCCNC(=O)c1ccc(N2CCOCC2)c(NS(=O)(=O)c2ccc(OC)cc2)c1 | n | n | n | n | u | n[9.24 µM]
COc1ccc(NC(=O)c2cnc3c(c2)N([S+](=O)([O-])c2cccnc2)CCC3)cc1OC | x | x | n | x | x | x
CCc1noc(-c2cn(C3CCN(C(=O)c4cc(F)ccc4F)C3)nn2)n1 (stereo unspecified) | x | x | n | x | x | x
SMILES | DT40 TDP1 no CPT | IL1B secr inh | 12-LOX inh | DT40 TDP1 CPT | HT1080 IDH1KD tx | HT1080-NT tox
COc1cccc(C(=O)N/N=C/C(Br)=C/c2ccccc2)c1 | 2.9µM | -75 | n | 1.8µM | 12µM | u
COc1ccc(C)cc1NC(=O)N1CCN(c2nnc(C)c3c(C)n(-c4ccccc4)nc23)CC1 | n | x | n | n | x | x
CCC(C)(C)c1ccc(Oc2ccc(NC(=O)/C=C/c3ccc(Cl)cc3Cl)cc2)cc1 | x | x | n | x | x | x
O=C(Cn1ncc(Cl)c(Cl)c1=O)N1CCc2ccccc21 | 6.5µM | -109 | n | 4.6µM | 2.9µM | 4.6µM
Cc1ccc(N(CC(O)Cn2nc(C)cc2C)S(=O)(=O)c2ccc3ccccc3c2)cc1 (stereo unspecified) | 18µM | u | u | u | n | n
CCC(CC)NC(=O)CSc1ncc(-c2ccc(F)cc2)o1 | x | x | n | x | x | x
CN(C(=O)c1ccc(NC(=O)Cc2cccc([N+](=O)[O-])c2)cc1)C1CCCC1 | n | u | n | u | n | n
O=C(NCc1ccccc1)c1ccc(-c2cccs2)cc1 | x | x | n | x | x | x
CC(C)(C)n1nnnc1C(c1ccc(Cl)cc1)N(Cc1cccnc1)Cc1ccco1 (stereo unspecified) | n | n | n | 18µM | u | u
COc1ccc(Nc2cc(C(=O)NCCCN3CCN(C)CC3)c3ccccc3n2)c(OC)c1 | 23.1µM | u | n | u | n | n
COc1cccc(CNCc2ccc(OC)cc2OC)c1 | u | -57 | u | u | n | n
Cc1cc(Cl)ccc1NC(=O)NC1CCN(S(=O)(=O)c2ccc(F)cc2)CC1 | u | n | n | 23.1µM | n | n
O=c1c(C=NCCCO)c(-c2ccccc2)[nH]n1-c1nc2ccccc2s1 | u | n | n | 13µM | n | n
Clc1ccc2c(NCc3ccccn3)ccnc2c1 | n | n | n | u | n | n
c1ccc2c(c1)CCN(c1ncnc3nc[nH]c13)C2 | u | n | n | u | n | n
COc1ccc(-c2nc3sc(CCNC(=O)c4cc(OC)c(OC)c(OC)c4)c(C)n3n2)cc1 | 16µM | x | n | 23µM | x | x
COc1ccc(-c2nc(N/N=C(\C)c3ccc(O)cc3)c3ccccc3n2)cc1 | 7.31µM | n | n | 20.6µM | u | u
C=CCn1c(=O)/c(=C/c2ccc(C)o2)s/c1=C(/C#N)C(=O)c1ccccc1 | n | n | 11µM | n | n | n
CC(NC(=O)c1ccc([N+](=O)[O-])cc1Cl)C1CC2CCC1C2 (stereo unspecified) | u | n | u | u | n | n
CCOCC(=O)N1CCN(c2cccc(Cl)c2)CC1 | u | n | n | n | n | n
c1cncc(-c2nc(N3CCOCC3)c3ccccc3n2)c1 | 35µM | u | x | u | n | u
Cc1ccc(-n2nc(C)c3c(C)c(CCC(=O)NCC4CCCO4)c(=O)n(C)c32)cc1 (stereo unspecified) | 23µM | n | n | u | n | n
Cc1cc(C)cc(NC(=O)N2CCNC(=O)C2CC(=O)Nc2cc(Cl)ccc2Cl)c1 (stereo unspecified) | u | -57 | n | u | n | n
Oc1ccccc1-c1cc(-c2ccccc2)n[nH]1 | u | n | u | u | n | n
O=C(NCc1ccc(F)cc1)C1CCN(c2cnccn2)CC1 | u | n | n | 18.4µM | n | n
CCOc1ccc(NC(=O)CSc2oc(-c3ccco3)nc2S(=O)(=O)c2ccccc2)cc1 | u | x | n | u | x | x
COc1ccc(-c2nnc3n2CCN([S+](=O)([O-])c2ccc(C(F)(F)F)cc2)C3)cc1 | x | x | n | x | x | x
CCc1cccc(NC(=O)CSC2=NS(=O)(=O)c3ccccc32)c1 | 4.11µM | u | u | 2.59µM | n | n
CCN(Cc1cccs1)C(=O)NCC(c1ccco1)N(C)C (stereo unspecified) | x | x | n | x | x | x

High-throughput results (PubChem)
